From PubChem BioAssay (NCI) come the findings set out here.

Molecules are shown by their SMILES. Compounds without any hit were thinned out: in the full panel of roughly 83,000, 20% have a hit.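 Negative percent growth values reflect cell death: -40 means 40% of the cells present at the start died, and -100 means all died.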 Values without a mark were called inactive. The source made the active and inactive calls. How the source made its calls: active means growth percent below 10; inactive means the rest.

Some test systems named below: DU-145 prostate; K-562 leukemia; MALME-3M melanoma; MDA-MB-231 breast; RXF 393 renal; SF-268 CNS; SF-295 CNS; SF-539 CNS; UACC-257 melanoma; M14 melanoma; HCT-15 colon; HT29 colon; SNB-75 CNS; SNB-19 CNS; U251 CNS; PC-3 prostate; SK-MEL-5 melanoma; UACC-62 melanoma; LOX IMVI melanoma; SK-MEL-28 melanoma.
Holding throughout (experiment): NCI-60 one-dose screen, 48 h (100 = growth as untreated, 0 = no growth, -100 = all killed)
Holding throughout (conditions): 10 µM unless noted

On to `COc1ccc(-c2noc(C(=O)O)c2-c2cc(OC)c(OC)c(OC)c2)cc1`, for which the growth with DU-145 prostate is 36.1%; with K-562 leukemia it was 12.6%; in the test on MALME-3M melanoma, 52.8%; in the test with MDA-MB-231 breast, 57.1%; in the test on RXF 393 renal, 21.2%; in the test on SF-268 CNS it was 40.5%. Further, the growth in the test on SF-295 CNS is 13.5%; in the test on SF-539 CNS, 3.15% (active); with UACC-257 melanoma, 45.4%; with M14 melanoma it was 11.7%; in the test on HCT-15 colon, 30.4%; with HT29 colon, 4.82% (active). Further, the growth in the test with SNB-75 CNS is -3.43% (active); with SNB-19 CNS it was 31.6%; with U251 CNS, 24.6%; in the test with PC-3 prostate, 26.3%; with SK-MEL-5 melanoma, 13%; in the test on UACC-62 melanoma it was 24.2%. Further, the growth with LOX IMVI melanoma is 35.2%; in the test with SK-MEL-28 melanoma it was 65.3%.

Regarding `CCN(CC)CCn1c2ccc(O)cc2c2sc3cc(O)ccc3c(=O)c21`, the growth in the test with DU-145 prostate was 43.6%; with K-562 leukemia, 14.8%; with MALME-3M melanoma, 15.6%; in the test on MDA-MB-231 breast it was 43.5%; with RXF 393 renal, 26.6%; in the test on SF-268 CNS, 42%. In addition, the growth in the test on SF-295 CNS was 17.6%; in the test with SF-539 CNS, 18.1%; in the test with UACC-257 melanoma it was 55.4%; in the test with M14 melanoma it was 19.6%; in the test on HCT-15 colon, 29.1%; in the test on HT29 colon it was 27.1%. In addition, the growth in the test on SNB-75 CNS was 76.1%; in the test with SNB-19 CNS it was 23.4%; in the test on U251 CNS it was 28.8%; in the test on PC-3 prostate it was 31.5%; in the test with SK-MEL-5 melanoma, 60.7%; in the test on UACC-62 melanoma, 39.4%. Moreover, the growth with LOX IMVI melanoma was 8.55% (active); in the test on SK-MEL-28 melanoma it was 54.5%.

`Oc1ccc(Cl)cc1/C=N\NC(=S)N/N=C/c1cc(Cl)ccc1O`: the growth in the test with DU-145 prostate is 58.3%; with K-562 leukemia it was 22.1%; in the test with MALME-3M melanoma it was 23.4%; in the test with MDA-MB-231 breast it was 37.2%; in the test on RXF 393 renal, 42.6%; in the test with SF-268 CNS it was 40.6%. The growth is 11% in the test with SF-295 CNS; 20% with SF-539 CNS; 21.8% with UACC-257 melanoma; 27.1% in the test on M14 melanoma; 23% with HCT-15 colon; 33.9% with HT29 colon. Also, the growth is 77.7% in the test with SNB-75 CNS; 39.8% in the test on SNB-19 CNS; 25.9% in the test with U251 CNS; 25.8% in the test on PC-3 prostate; -32.6% (active) with SK-MEL-5 melanoma; 3.04% (active) in the test with UACC-62 melanoma. Besides, the growth in the test with LOX IMVI melanoma was 15.7%; in the test on SK-MEL-28 melanoma, 58.4%.

With `CC(=O)Oc1ccc(C)cc1C`, the growth in the test on DU-145 prostate is 110%; with K-562 leukemia it was 101%; in the test on MALME-3M melanoma it was 104%; in the test on MDA-MB-231 breast, 104%; in the test with RXF 393 renal, 114%; in the test with SF-268 CNS, 104%. Moreover, the growth in the test with SF-295 CNS was 106%; with SF-539 CNS, 99%; in the test with UACC-257 melanoma it was 106%; with M14 melanoma, 103%; in the test on HCT-15 colon, 100%; with HT29 colon, 105%. Also, the growth was 70.3% in the test with SNB-75 CNS; 103% with SNB-19 CNS; 103% with U251 CNS; 97% in the test with PC-3 prostate; 108% with SK-MEL-5 melanoma; 105% with UACC-62 melanoma. In addition, the growth in the test with LOX IMVI melanoma was 97.1%; in the test with SK-MEL-28 melanoma it was 107%.

For the compound `CC1OC(n2c3ccccc3c3c4c(c5c6ccccc6[nH]c5c32)C(=O)N(CCN2CCCC2)C4=O)CC(O)C1O` (stereo not given), the growth was 30.2% in the test with DU-145 prostate; 3.65% (active) in the test with K-562 leukemia; 72.3% in the test with MALME-3M melanoma; 74.7% in the test with MDA-MB-231 breast; 30.7% in the test on RXF 393 renal; 37% in the test on SF-268 CNS. Also, the growth in the test with SF-295 CNS was 26.6%; with SF-539 CNS, 39.4%; in the test on UACC-257 melanoma it was 84.5%; with M14 melanoma, 38.6%; in the test with HCT-15 colon, 10.7%; in the test with HT29 colon, -49.9% (active). Also, the growth in the test on SNB-75 CNS was 12.1%; with SNB-19 CNS, 35.1%; in the test on U251 CNS it was 37.9%; with PC-3 prostate it was 33.2%; in the test with SK-MEL-5 melanoma, 61.3%; in the test with UACC-62 melanoma, 67.7%. Further, the growth was 25.3% in the test on LOX IMVI melanoma and 91.4% in the test with SK-MEL-28 melanoma.

With `CCOc1nc(-c2ccccc2)cc2c(O)c(C(=O)N/N=C/c3ccccc3)[nH]c(=O)c12`, the growth in the test with DU-145 prostate is 115%; with K-562 leukemia, 48.2%; in the test with MALME-3M melanoma, 136%; in the test on MDA-MB-231 breast, 117%; with RXF 393 renal, 119%; in the test with SF-268 CNS, 106%. Also, the growth with SF-295 CNS was 134%; with SF-539 CNS it was 112%; in the test on UACC-257 melanoma, 101%; in the test on M14 melanoma, 118%; with HCT-15 colon, 104%; with HT29 colon it was 105%. Also, the growth with SNB-75 CNS was 122%; with SNB-19 CNS it was 105%; with U251 CNS it was 106%; in the test with PC-3 prostate, 93.5%; in the test on SK-MEL-5 melanoma, 102%; in the test on UACC-62 melanoma it was 103%. The growth is 109% in the test on LOX IMVI melanoma and 114% in the test with SK-MEL-28 melanoma.

Turning to `O=C(CSc1nnc(-c2cnccn2)n1-c1ccccc1)c1ccc(Cl)cc1`, the growth in the test with DU-145 prostate was 105%; with K-562 leukemia, 91.1%; in the test on MALME-3M melanoma, 105%; in the test with MDA-MB-231 breast, 99.8%; with RXF 393 renal, 114%; in the test on SF-268 CNS, 104%. For the same compound, the growth in the test on SF-295 CNS is 99.3%; in the test with SF-539 CNS, 103%; with UACC-257 melanoma it was 96%; with M14 melanoma it was 102%; with HCT-15 colon it was 97.5%; with HT29 colon, 94.7%. In addition, the growth in the test with SNB-75 CNS is 110%; in the test on SNB-19 CNS, 101%; in the test with U251 CNS, 93.7%; with PC-3 prostate, 87.8%; with SK-MEL-5 melanoma it was 99.7%; with UACC-62 melanoma it was 84.9%. Also, the values for the growth with LOX IMVI melanoma and in the test with SK-MEL-28 melanoma were 108% and 103%, respectively.

With `O=C(N/N=C/c1c(Cl)cccc1Cl)c1cccnc1Nc1cccc(C(F)(F)F)c1`, the growth in the test on DU-145 prostate is 49.3%; in the test with K-562 leukemia, 73.9%; in the test with MALME-3M melanoma it was 54.3%; in the test on MDA-MB-231 breast, 55.9%; with RXF 393 renal, 68.1%; in the test on SF-268 CNS, 39.3%. Moreover, the growth in the test with SF-295 CNS is 28.8%; in the test on SF-539 CNS, 34.1%; in the test on UACC-257 melanoma it was 56%; in the test with M14 melanoma, 37.3%; in the test with HCT-15 colon, 26%; in the test on HT29 colon, 40.4%. The growth is 63.1% in the test with SNB-75 CNS; 27.7% with SNB-19 CNS; 16.4% in the test on U251 CNS; 24.3% in the test on PC-3 prostate; 20.5% in the test on SK-MEL-5 melanoma; 17.2% in the test with UACC-62 melanoma. The growth is 25.8% in the test with LOX IMVI melanoma and 107% in the test on SK-MEL-28 melanoma.
